For 40 compounds, Potency results are on record in PubChem BioAssay (Tox21).

The structures appear in SMILES notation. Records with an inconclusive call do not appear. A call without a number means that no potency is given here. Activity calls are given as the source filed them. Calls come from the whole dose curve; as a rule, active = well fitted activation curve with a large enough effect in the repeat runs; inconclusive = weak or mixed curves; inactive = no such curve, though single readings can be large or run the other way. Positions of bridges follow the written chain, without caps; N, C: chain ends. Non-standard residues stand in square brackets, D forms with d. Residues, ends and D or L forms follow the SMILES beside them. *: point of attachment. pGlu = O=C1CC[C@@H](C(=O)O)N1; X2 = CC[C@H](C)CCCCC(=O)*; Thz = O=C(O)[C@@H]1CSCN1; Dab = NCC[C@H](N)C(=O)O
Potency is the fitted concentration of half-maximal effect.

This experiment is described as follows: qHTS assay for small molecules that induce genotoxicity in human embryonic kidney cells expressing luciferase-tagged ATAD5 (AID 651632). Note: nearly all actives have a fitted effect of over 15% in size. The conditions noted are these: HEK293T ATAD5-luciferase induction, 16 h; series mostly up to 83.3 µM. An excerpt:
U.S. Tox21 Program National Center for Advancing Translational Sciences [NCATS] NIH Chemical Genomics Center [NCGC] U.S. Environmental Protection Agency [EPA] National Institutes of Environmental Health Sciences [NIEHS] National Toxicology Program [NTP] U.S. Food and Drug Administration [FDA] Tox21 Assay Overview: As cancer cells divide rapidly and during every cell division they need to duplicate their genome by DNA replication. The failure to do so results in the cancer cell death. Based on this concept, many chemotherapeutic agents were developed but have limitations such as low efficacy and severe side effects etc. A new cell based assay was developed to find the compounds that effectively block DNA replication either by directly damaging DNA or by inhibiting other cellular mechanisms. Enhanced Level of Genome Instability Gene 1 (ELG1; human ATAD5) protein levels increase in response to various types of DNA damage. Using a luciferase reporter-gene tagged with ATAD5, a cell-based assay [developed by Kyungjae Myung, NHGRI, NIH] was used to measure the induction of ATAD5 in human embryonic kidney cells (HEK293T). So, increase in luciferase activity can be used to identify the compounds that cause genetic stress.
Tox21 Assay Protocol Summary: For genotoxicity screening, 2,000 cells in 5 uL/well were dispensed into white, solid-bottom 1536-well plates using a Multidrop Combi (Thermo Scientific) dispenser. Following transfer of 23 nL compound or DMSO vehicle by a pin tool, the plates were incubated 16 hr at 37C and 5% CO2. 5 ul Amplite (AAT Bioquest, Inc.) was then added to each plate and following 30 min incubation at room temperature, luciferase activity was quantified on a ViewLux CCD-based plate reader.
(In qHTS, concentration-response curves come from the screen itself.)
In the case of `CNC[C@@H]1CC[C@@H](N)[C@@H](O[C@H]2[C@H](O)[C@@H](O[C@H]3OC[C@](C)(O)[C@H](NC)[C@H]3O)[C@H](N)C[C@@H]2N)O1`, the Potency entry is “inactive”. Regarding `O=c1[nH]cnc2[nH]cc(CN3CCCCC3)c12`, the Potency entry was “inactive”. Take `C#CCC(Cc1cnc2nc(N)nc(N)c2n1)c1ccc(C(=O)N[C@@H](CCC(=O)O)C(=O)O)cc1` (stereo not given in full): the Potency entry is “inactive”. Next, `CC1(C)C(\C=C/C=C\C=C/C=C2/N(CCCCS(=O)(=O)O)c3ccc4ccccc4c3C2(C)C)=[N+](CCCCS(=O)(=O)[O-])c2ccc3ccccc3c21`: “inactive”; `OCCN1CCN(CC/C=C2/c3ccccc3Sc3ccc(Cl)cc32)CC1`: “inactive”. Take `CC(C)N=c1cc2n(-c3ccc(Cl)cc3)c3ccccc3nc-2cc1Nc1ccc(Cl)cc1`: the Potency entry is “inactive”. Next, `CCNC(=O)[C@@H]1CCCN1C(=O)[C@H](CCCN=C(N)N)NC(=O)[C@H](CC(C)C)NC(=O)[C@@H](CC(C)C)NC(=O)[C@H](Cc1ccc(O)cc1)NC(=O)[C@H](CO)NC(=O)[C@H](Cc1c[nH]c2ccccc12)NC(=O)[C@H](Cc1cnc[nH]1)NC(=O)[C@@H]1CCC(=O)N1`: “inactive”. Next, `O=C(O)[C@H]1/C(=C/CO)O[C@@H]2CC(=O)N21`: “inactive”; `Cc1nnc(C(C)C)n1C1C[C@H]2CC[C@@H](C1)N2CC[C@H](NC(=O)C1CCC(F)(F)CC1)c1ccccc1` (stereo not given in full): “inactive”; `CC(=O)O[C@H]1CC[C@@]2(C)C(=CC[C@H]3[C@@H]4CC[C@H](C(C)=O)[C@@]4(C)CC[C@@H]32)C1`: “inactive”.

`C=CCNC1=C2C[C@@H](C)C[C@H](OC)[C@H](O)[C@@H](C)/C=C(\C)[C@H](OC(N)=O)[C@@H](OC)/C=C\C=C(/C)C(=O)NC(=CC1=O)C2=O`: the Potency result is “inactive”. For the compound `CC(=O)c1ccc2c(c1)N(CCCN1CCN(CCO)CC1)c1ccccc1S2`, the Potency result is “inactive”. Consider `CCOC(=O)Cc1cccc(-c2cc(CCCCCCc3ccc(O[C@H]4O[C@H](COC(C)=O)[C@@H](OC(C)=O)[C@H](OC(C)=O)[C@@H]4OC(C)=O)c(-c4cccc(CC(=O)OCC)c4)c3)ccc2O[C@H]2O[C@H](COC(C)=O)[C@@H](OC(C)=O)[C@H](OC(C)=O)[C@@H]2OC(C)=O)c1`, for which the Potency result was “inactive”. `CC1(C)S[C@@H]2[C@H](NC(=O)C(N)c3ccccc3)C(=O)N2[C@H]1C(=O)OC1OC(=O)c2ccccc21` (stereo not given in full): the Potency entry is “inactive”. Next, `CC[C@H](C)CCCCC(=O)N[C@@H](CCN)C(=O)N[C@H](C(=O)N[C@@H](CCN)C(=O)N[C@H]1CCNC(=O)[C@H]([C@@H](C)O)NC(=O)[C@H](CCN)NC(=O)[C@H](CCN)NC(=O)[C@H](CC(C)C)NC(=O)[C@@H](CC(C)C)NC(=O)[C@H](CCN)NC1=O)[C@@H](C)O` (X2-[Dab]T[Dab][Dab][Dab][dL]L[Dab][Dab]T; lactam 4-C): “inactive”; `CO/N=C(\C(=O)N[C@@H]1C(=O)N2C(C(=O)OCOC(=O)C(C)(C)C)=C(/C=C\c3scnc3C)CS[C@H]12)c1csc(N)n1`: “inactive”. `CC(C)C[C@H](NC(=O)[C@@H](Cc1c[nH]c2ccccc12)NC(=O)[C@H](Cc1ccc(O)cc1)NC(=O)[C@H](CO)NC(=O)[C@H](Cc1c[nH]c2ccccc12)NC(=O)[C@H](Cc1cnc[nH]1)NC(=O)[C@@H]1CCC(=O)N1)C(=O)N[C@@H](CCCN=C(N)N)C(=O)N1CCC[C@@H]1C(=O)NCC(N)=O`: the Potency result was “inactive”. In the case of `C#C[C@]1(O)CC[C@H]2[C@@H]3CCC4=C(CCC(=O)C4)[C@H]3CC[C@@]21C`, the Potency entry was “inactive”.

With `OC(CN1CCCCC1)c1cc(-c2ccccc2)on1` (stereo not given), the Potency entry is “inactive”. Consider `COc1ccc(-c2noc(CC(=O)O)c2-c2ccc(OC)cc2)cc1`, for which the Potency result was “inactive”. With `CO[C@H]1C[C@H](O[C@H]2[C@H](C)O[C@@H](O[C@@H]3/C(C)=C/C[C@@H]4C[C@@H](C[C@]5(C=C[C@H](C)[C@@H](C6CCCCC6)O5)O4)OC(=O)[C@@H]4C=C(C)[C@@H](O)[C@H]5OC/C(=C\C=C\[C@@H]3C)[C@]54O)C[C@@H]2OC)O[C@@H](C)[C@@H]1O`, the Potency result is “inactive”. Next, `C/C=C1\NC(=O)[C@H]2CSSCC/C=C/[C@H](CC(=O)N[C@H](C(C)C)C(=O)N2)OC(=O)C(C(C)C)NC1=O` (stereo not given in full): 9.4 nM (active); `NCCCC[C@H](NC(=O)[C@@H]1CCCN1C(=O)[C@@H]1CSSC[C@H](NC(=O)CNC(=O)CNC(=O)CN)C(=O)N[C@@H](Cc2ccc(O)cc2)C(=O)N[C@@H](Cc2ccccc2)C(=O)N[C@@H](CCC(N)=O)C(=O)N[C@@H](CC(N)=O)C(=O)N1)C(=O)NCC(N)=O` (H-GGGCYFQNCPKG-NH2; disulfide 4-9): “inactive”.

Consider `CC(CC(c1ccccc1)c1ccccc1)NC(C)(C)C` (stereo not given), for which the Potency entry is “inactive”. For `CC(C)(C)CC(=O)OCC(=O)[C@@]12OC(C)(C)O[C@@H]1C[C@H]1[C@@H]3CCC4=CC(=O)C=C[C@]4(C)[C@@]3(F)[C@@H](O)C[C@@]12C`, the Potency result was “inactive”. Next, `O=S(=O)(O)c1cc(O)c2c(N=Nc3ccc(Nc4ccccc4)c4c(S(=O)(=O)O)cccc34)cc(S(=O)(=O)O)cc2c1`: “inactive”; `O=P(O)(O)C(Sc1ccc(Cl)cc1)P(=O)(O)O`: “inactive”. For `CCCCCCCCCCCCCCCC(=O)OCC(COC(=O)CCCCCCCCCCCCCCC)OC(=O)CCCCCCCCCCCCCCC`, the Potency entry is “inactive”. Next, `CC[C@]1(O)CC2CN(CCc3c([nH]c4ccccc34)[C@@](C(=O)OC)(c3cc4c(cc3OC)N(C)[C@H]3[C@@](O)(C(N)=O)[C@H](O)[C@]5(CC)C=CCN6CC[C@]43[C@@H]65)C2)C1` (stereo not given in full): 3350 nM (active); `O=C(O)CN(CC(=O)O)CC1=CC2C(=CC1=O)Oc1cc(O)c(CN(CC(=O)O)CC(=O)O)cc1C21OC(=O)c2ccccc21` (stereo not given): “inactive”; `C[C@@H]1C/C=C/C=C/C=C/C=C/[C@H](O[C@@H]2O[C@H](C)[C@@H](O)[C@H](N)[C@@H]2O)C[C@@H]2O[C@](O)(C[C@@H](O)C[C@H]3O[C@@H]3/C=C/C(=O)O1)C[C@H](O)[C@H]2C(=O)O`: “inactive”. As for `CN(C)c1ccc(C(=C2C=CC(=[N+](C)C)C=C2)c2c(O)c(S(=O)(=O)[O-])cc3cc(S(=O)(=O)O)ccc23)cc1`, the Potency entry was “inactive”.

`CC(C)[C@H](N)C(=O)OCC(CO)OCn1cnc2c(=O)[nH]c(N)nc21` (stereo not given in full): the Potency entry is “inactive”. For `O=C(CCCN1CCC(n2c(=S)[nH]c3ccccc32)CC1)c1ccc(F)cc1`, the Potency entry was “inactive”. For the compound `O=C1CC[C@@H](C(=O)N2CSC[C@H]2C(=O)O)N1` ([pGlu]-[Thz]-OH), the Potency result is “inactive”.

For `CCCC(CCC)C(N)=O`, the Potency entry was “inactive”. On to `Cc1onc(-c2ccccc2)c1C(=O)N[C@@H]1C(=O)N2[C@@H]1SC(C)(C)[C@@H]2C(=O)O`, for which the Potency result is “inactive”. Next, `CCC(=O)NS(=O)(=O)c1ccc(-c2c(-c3ccccc3)noc2C)cc1`: “inactive”; `O=C(/C=C/c1cccc(F)c1)NC1CC1`: “inactive”. Next, `CC(C)(C)NCC(O)c1ccc(O)c(CO)n1` (stereo not given): “inactive”.
